Among the data in PubChem BioAssay (NCI) are growth values, retold here.

The panel holds about 83,000 compounds, 20% with a hit somewhere; the sample as a whole holds those more often.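 Values shown are percent growth following 48 h exposure of cells in 96-well plates to a single concentration of compound; below 10 was considered active.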 Unmarked numbers belong to inactive results. The source made the active and inactive calls.

What all share (experiment): NCI-60 one-dose screen, 48 h (100 = growth as untreated, 0 = no growth, -100 = all killed)
Common to all, as to settings: 10 µM unless noted

The subject of assay [1] is NCI-H23 lung.
The test system of assay [2] is NCI-H226 lung.
Assay [3] deals with NCI-H322M lung.
Assay [4] deals with HOP-62 NSCLC.
Assay [5] deals with NCI-H460 lung.
The subject of assay [6] is HOP-92 NSCLC.
Assay [7] deals with NCI-H522 lung.
Assay [8] relates to A549/ATCC NSCLC.
Assay [9] has as its system 786-0 renal.
Assay [10] concerns COLO 205 colon.

`Nc1nc(N)nc(N2CCCCC2)n1`: the growth was 107% in assay [1]; 103% in assay [2]; 94.4% in assay [3]; 104% in assay [4]; 103% in [5]; 96.6% in assay [6]. Besides, the growth in assay [7] is 100%; in assay [8], 104%; in assay [9], 102%; in [10], 108%.

For `C/C(=N\N=C(/C)c1cccc([N+](=O)[O-])c1)c1cccc([N+](=O)[O-])c1`, the growth in assay [1] was 90.3%; in assay [2] it was 111%; in assay [3], 96.1%; in [4], 74.3%; in assay [5] it was 86.4%; in assay [6], 87.5%. Moreover, the growth in assay [7] was 57.3%; in [8], 79.3%; in assay [9] it was 77.4%; in assay [10], 79.8%.

Consider `COc1ccc(-c2csc(NC(=O)Nc3nc(-c4ccc(OC)cc4)cs3)n2)cc1`, for which the growth was 66.8% in assay [1]; 70.6% in assay [2]; 90.1% in assay [3]; 106% in assay [4]; 84.7% in assay [5]; 89% in assay [6]. Besides, the growth in [7] was 92.5%; in assay [8], 81.3%; in assay [9], 97.8%; in assay [10] it was 98.5%.

As to `CC1CC2C3CCC4=CC(=O)CCC4(C)C3CCC2(C)C1(O)C(=O)CO` (stereo not given), the growth in assay [1] is 115%; in assay [2], 103%; in assay [3], 109%; in [4], 106%; in assay [5], 117%; in assay [6] it was 100%. Further, the growth in [7] was 92.2%; in assay [8], 88.6%; in assay [9], 112%; in [10], 117%.

In the case of `C=C1SC(=Nc2c(C)cccc2C)N(c2nc(Cl)nc(Cl)n2)C12CCCCC2`, the growth in assay [1] was 103%; in [2], 104%; in [3] it was 85.4%; in assay [4], 105%; in [5], 110%; in assay [6], 105%. The growth in [7] was 82.9%; in [8], 96.2%; in assay [9], 99.9%; in [10], 109%.

As to `CCOC(=O)c1cc(C)[nH]c(=O)c1C#N`, the growth in assay [1] is 97.5%; in assay [2], 101%; in [3] it was 93.6%; in [4], 97.3%; in [5], 114%; in assay [6], 104%. The growth in assay [7] was 74.4%; in assay [8] it was 98.5%; in assay [9] it was 100%; in assay [10] it was 114%.

Consider `C=CCC(OC(C)=O)c1ccc(C(C)C)cc1` (stereo not given), for which the growth in [1] is 108%; in assay [2], 106%; in assay [3], 120%; in [4], 109%; in assay [5] it was 106%; in assay [6], 86.7%. For the same compound, the growth was 86.6% in assay [7], 92.3% in assay [8], 108% in assay [9] and 122% in assay [10].

For `COc1ccc(Br)c(C=O)c1`, the growth in assay [1] is 91.4%; in assay [2] it was 84.5%; in assay [3], 89.8%; in [4], 67.4%; in assay [5], 101%; in assay [6], 68.8%. For the same compound, the growth in assay [7] was 98.2%; in assay [8] it was 92.6%; in assay [9], 69.3%; in [10], 102%.

For `ClCC(Cl)[C@@H]1CC2C=CC1C2` (stereo not given in full), the growth was 102% in assay [1]; 91.7% in assay [2]; 108% in assay [3]; 109% in assay [4]; 113% in assay [5]; 99.7% in assay [6]. For the same compound, the growth was 99.6% in [7], 89.1% in assay [8], 94.4% in [9] and 127% in assay [10].

As to `Nc1ncc([N+](=O)[O-])cn1`, the growth in [1] is 102%; in [2], 103%; in assay [3], 95%; in [4] it was 103%; in assay [5], 111%; in assay [6] it was 93.7%. In addition, the growth in assay [7] is 71.2%; in assay [8], 90.1%; in assay [9] it was 105%; in assay [10], 119%.

Take `O=C(O)c1c[nH]c2ccccc2c1=O`: the growth in assay [1] was 96.5%; in assay [2], 105%; in [3] it was 94%; in assay [4] it was 94.9%; in [5] it was 105%; in assay [6], 87%. Moreover, the growth was 93.1% in assay [7], 104% in assay [8], 97.8% in assay [9] and 95.3% in assay [10].

Take `C[C@H](CCC[C@H](C)OS(=O)(=O)c1ccccc1)OS(=O)(=O)c1ccccc1`: the growth in assay [1] was 107%; in assay [2], 90.4%; in assay [3] it was 96.7%; in assay [4], 99.9%; in assay [5] it was 114%; in assay [6] it was 131%. Further, the growth in assay [7] was 86.8%; in assay [8], 117%; in assay [9], 107%; in assay [10], 115%.

As for `Cc1cc(C(=O)NN)c(C#N)c(=O)[nH]1`, the growth in assay [1] was 100%; in [2] it was 99.1%; in assay [3], 110%; in [4], 97%; in assay [5], 97.2%; in assay [6], 87.2%. Moreover, the growth in assay [7] was 89.8%; in assay [8], 101%; in assay [9] it was 107%; in assay [10] it was 94.1%.

As for `CC(=O)OCC1CCC(COC(C)=O)CC1` (stereo not given), the growth in [1] was 95.5%; in assay [2] it was 105%; in [3] it was 96.6%; in [4], 90.8%; in assay [5], 110%; in assay [6] it was 125%. Also, the growth in [7] is 67.4%; in assay [8], 79.7%; in assay [9], 95.3%; in assay [10], 120%.

With `COc1ccc(C(=O)/C(=N/Nc2ccccc2)c2ccc(OC)cc2)cc1`, the growth was 89% in assay [1]; 94.2% in assay [2]; 103% in [3]; 102% in [4]; 94.1% in [5]; 82.1% in assay [6]. Besides, the growth in assay [7] is 79.3%; in assay [8], 85.4%; in [9], 94.2%; in [10] it was 99.9%.

As to `O=C(NC(=S)N1CC=CCC1)c1ccccc1`, the growth in [1] is 107%; in assay [2] it was 104%; in assay [3] it was 116%; in assay [4], 109%; in assay [5], 113%; in assay [6] it was 104%. For the same compound, the growth in assay [7] was 77.3%; in [8], 103%; in assay [9], 111%; in assay [10], 118%.

Consider `N#C/C(=C\NC(=S)N=Nc1c(O)[nH]c2ccccc12)c1nc2ccccc2s1`, for which the growth in assay [1] is 94.7%; in [2], 77.6%; in [3], 101%; in assay [4] it was 95.4%; in assay [5] it was 97.4%; in [6], 83.8%. Further, the growth is 82.9% in assay [7], 90.3% in assay [8], 94.8% in assay [9] and 106% in assay [10].

Consider `C1Cc2onc(-c3noc4c3CCC4)c2C1`, for which the growth is 105% in assay [1]; 120% in [2]; 103% in assay [3]; 103% in [4]; 137% in [5]; 108% in [6]. Moreover, the growth in [7] is 96.5%; in assay [8] it was 104%; in assay [9], 106%; in [10], 115%.

As for `CC(=O)NC(CCc1ccc(Cl)c(Cl)c1)c1cccc(O)c(=O)c1` (stereo not given), the growth in [1] is 21.8%; in assay [2], -13.8% (active); in [3], 5% (active); in assay [4] it was 10.3%; in [5], 3.68% (active); in assay [6], 4.89% (active). Moreover, the growth is 15.7% in [7], 8.58% (active) in [8], 10.2% in assay [9] and 16.7% in assay [10].

With `COC1=C(OC)C(=O)C(SC/C=C(\C)CCCC(C)CCCC(C)CCCC(C)C)=CC1=O` (stereo not given), the growth in assay [1] is 14%; in assay [2], 40.9%; in assay [3], 67.4%; in assay [4], 38.3%; in assay [5], 2.16% (active); in assay [6], -13.1% (active). Further, the growth was -6.14% (active) in [7], 17.8% in assay [8], 66% in [9] and 94.4% in [10].

Consider `C=C1C(=O)C2CCN1CC2`, for which the growth in [1] was 102%; in [2], 101%; in assay [3], 99.5%; in assay [4], 101%; in assay [5], 104%; in assay [6], 104%. Also, the growth in [7] is -53.8% (active); in assay [8] it was 97%; in assay [9], 96.2%; in assay [10], 102%.

In the case of `OCC(O)COc1ccc(Cl)cc1Cl` (stereo not given), the growth is 105% in assay [1]; 106% in assay [2]; 95.1% in assay [3]; 88.4% in assay [4]; 111% in [5]; 130% in [6]. The growth in [7] was 79.5%; in [8] it was 72.6%; in assay [9], 93.4%; in [10], 94%.

On to `CC1CCC(C)(C)c2ccccc21` (stereo not given), for which the growth in assay [1] is 97.2%; in assay [2], 90%; in [3] it was 98.9%; in assay [4] it was 99.9%; in [5] it was 109%; in assay [6] it was 116%. Besides, the growth in assay [7] is 93.6%; in assay [8], 98.2%; in assay [9], 101%; in assay [10], 104%.

For the compound `O=C(CCl)Nc1ccccc1SCc1cc(Cl)cc2c1OCOC2`, the growth in [1] is 82.7%; in [2] it was 82.8%; in [3] it was 89.7%; in assay [4], 100%; in [5], 105%; in assay [6] it was -6.11% (active). Besides, the growth in assay [7] was -74.8% (active); in assay [8], 96.5%; in assay [9], 99.6%; in assay [10], 95.7%.

In the case of `CC(c1ccccc1)N(C)C` (stereo not given), the growth was 110% in assay [1]; 95.3% in assay [2]; 92.3% in [3]; 87.9% in assay [4]; 107% in assay [5]; 111% in [6]. In addition, the growth in [7] was 98%; in assay [8], 106%; in assay [9] it was 104%; in assay [10], 103%.

In the case of `Cc1ccc(S(=O)(=O)Oc2ccc3sc4c(CO)ccc(NCCN(C)C)c4c(=O)c3c2)cc1`, the growth is -79.5% [100 µM] (active) in assay [1]; -42.2% [100 µM] (active) in [2]; -98.2% [100 µM] (active) in assay [3]; -68.3% [100 µM] (active) in assay [4]; -83% [100 µM] (active) in assay [5]; -80.1% [100 µM] (active) in [6]. In addition, the growth in [7] is -74.4% [100 µM] (active); in assay [8], -70.9% [100 µM] (active); in assay [9], -73.4% [100 µM] (active); in [10], -87.6% [100 µM] (active).
